Laboratory results taken from PubChem BioAssay AID1159580 (chemical genetic matrix, 2015).
Several values for one entry are separate records, joined by “and”; a condition that tells them apart may be missing. Equal entries are not always repeated. Out of some 5,500 compounds screened, about 2,000 (36%) were called active. Not shown: some 18% with an inconclusive outcome. Rule as the data show it: active = normalized growth mostly below about 0.91 (no sharp cut-off); inconclusive = no clear call, values can overlap the other calls; inactive = mostly above about 0.92. Some of the results follow.

Experiment: chemical genetic growth profiling, strain panel (AID 1159580);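 also: tested at 20 µM; growth read once vehicle control cultures reached saturation at 30 °C; 1 = growth at the plate median or of vehicle wells; lower values mean less growth of the strain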
Conditions: S. cerevisiae deletion strains, growth OD

Measured: normalized growth

COc1cc2ccc(=O)oc2c2ccoc12
inactive: locus YAL021C, strain ccr4, hits give low values 0.941 | locus YAL030W, strain snc1, hits give low values 0.982 | locus YBL061C, strain skt5, hits give low values 0.999 | locus YBR021W, strain FUR4, hits give low values 1.04 | locus YBR023C, strain chs3, hits give low values 0.932 | locus YBR171W, strain sec66, hits give low values 0.984 | locus YBR229C, strain ROT2, hits give low values 0.998 | locus YBR279W, strain paf1, hits give low values 0.99 | locus YCL029C, strain bik1, hits give low values 0.982 | locus YCR088W, strain abp1, hits give low values 1.01 | locus YDL005C, strain med2, hits give low values 0.994 | locus YDL035C, strain GPR1, hits give low values 0.971 | locus YDL040C, strain nat1, hits give low values 1 | locus YDL074C, strain BRE1, hits give low values 0.85 | locus YDL101C, strain DUN1, hits give low values 0.94 | locus YDL134C, strain PPH21, hits give low values 0.964 | locus YDL185W, strain tfp1, hits give low values 0.937 | locus YDL192W, strain arf1, hits give low values 0.955 | locus YDR001C, strain nth1, hits give low values 0.994 | locus YDR069C, strain doa4, hits give low values 0.905 | locus YDR101C, strain arx1, hits give low values 0.985 | locus YDR137W, strain rgp1, hits give low values 1.03 | locus YDR162C, strain NBP2, hits give low values 0.974 | locus YDR318W, strain mcm21, hits give low values 0.965 | locus YDR388W, hits give low values 1 | locus YDR502C, strain sam2, hits give low values 0.958 | locus YEL037C, strain rad23, hits give low values 0.957 | locus YEL061C, strain CIN8 (second series), hits give low values 0.99 | locus YER016W, strain bim1, hits give low values 1 | locus YER110C, hits give low values 0.975 | locus YER111C, strain swi4, hits give low values 1 | locus YER155C, strain BEM2, hits give low values 1.02 | locus YER167W, strain BCK2, hits give low values 1.01 | locus YFR010W, strain ubp6, hits give low values 0.915 | locus YGL078C, strain dbp3, hits give low values 0.967 | locus YGL086W, strain mad1, hits give low values 0.969 | locus YGL167C, strain pmr1, hits give low values 0.998 | locus YGL227W, strain vid30, hits give low values 0.999 | locus YGL248W, strain PDE1, hits give low values 0.952 | locus YGR078C, strain PAC10, hits give low values 0.977 | locus YHR013C, strain ard1, hits give low values 0.953 | locus YHR030C, strain SLT2, hits give low values 1 and 0.986 | locus YHR079C, strain IRE1 (second series), hits give low values 0.961 | locus YHR079C, strain IRE1, hits give low values 1.02 | locus YHR094C, strain hxt1, hits give low values 0.996 | locus YHR129C, strain ARP1, hits give low values 1 | locus YIL066C, strain RNR3, hits give low values 1 | locus YIL073C, strain SPO22, hits give low values 0.957 | locus YIL125W, strain kgd1, hits give low values 1.01 | locus YIR030C, strain dcg1, hits give low values 0.993 | locus YJL092W, strain hpr5, hits give low values 0.973 | locus YJL095W, strain BCK1 (second series), hits give low values 0.937 | locus YJL095W, strain BCK1, hits give low values 0.906 and 0.992 | locus YJL134W, strain LCB3, hits give low values 1 | locus YJL154C, strain vps35, hits give low values 0.996 | locus YJL168C, strain set2, hits give low values 0.983 | locus YJL187C, strain SWE1 (second series), hits give low values 0.98 | locus YJR043C, strain POL32, hits give low values 0.921
active: locus YAL026C, strain drs2, hits give low values 0.859 | locus YBR009C, strain hhf1, hits give low values 0.777 | locus YBR231C, strain swc5, hits give low values 0.733 | locus YCL011C, strain gbp2, hits give low values 0.823 | locus YCL016C, strain dcc1, hits give low values 0.828 | locus YCL069W, strain vba3, hits give low values 0.915 | locus YDR159W, strain sac3, hits give low values 0.829 | locus YDR195W, strain ref2 1.3 [resistant] | locus YDR297W, strain sur2, hits give low values 0.903 | locus YDR334W, strain swr1, hits give low values 0.772 | locus YDR335W, strain msn5, hits give low values 0.896 | locus YDR392W, strain spt3, hits give low values 0.665 | locus YEL003W, strain gim4, hits give low values 0.818 | locus YER015W, strain faa2, hits give low values 0.92 | locus YER155C, strain BEM2 (second series), hits give low values 0.731 | locus YGL173C, strain kem1, hits give low values 0.862 | locus YGL240W, strain doc1, hits give low values 0.692 | locus YGL253W, strain hxk2, hits give low values 0.892 | locus YGR135W, strain pre9, hits give low values 0.893 | locus YGR252W, strain gcn5, hits give low values 0.76 | locus YHR027C, strain rpn1, hits give low values 0.881 | locus YHR142W, strain chs7, hits give low values 0.838 | locus YHR200W, strain rpn10, hits give low values 0.899 | locus YJL115W, strain asf1, hits give low values 0.883 | locus YJL129C, strain trk1, hits give low values 1.14 [resistant] | locus YJL164C, strain tpk1, hits give low values 0.902 | locus YJL166W, strain qcr8, hits give low values 0.826
